Test results as given in ChEMBL document CHEMBL3988442, “University of Dundee, Small-Polar-MMV Screening Library” (2021).
Among all 48,000 compounds or so, about 13,000 (27%) showed an effect of 50% or more. Some of the results follow.

Each compound was assayed on Wolbachia pipientis (assay: Anti-Wolbachia Cell-Based Screen). Settings: 5 µM.
Type: functional
Parameters: scale not given: in the data most compounds retested in dose-response had high values

Point of comparison: OCC1CCCN1c1cc(NCCNc2ccccn2)ncn1 (stereo unspecified), “Percent Effect” value 1.6%. Against it:
- NC(=O)NC(=O)CCN1C(=O)CC(Cc2ccc(F)cc2)C1=O (stereo unspecified) — higher, 2.732%
- COc1cccc(C(=O)N2CCOCC2CN(C)C)c1OC.O=CO (stereo unspecified) — higher, 3.966%
- Cc1cc(C(=O)N[C@H]2CN(CCC(N)=O)C[C@@H]2C2CC2)sc1C — higher, 6.856%
- O=C(CS(=O)(=O)c1ccccn1)NC1CCCc2ccccc21 (stereo unspecified) — higher, 25.59%
- O=C(Nc1cccc2c1CCCC2)C1CCCN1c1nccs1 (stereo unspecified) — higher, 15.72%
- O=C(Nc1cccc2c1CCCC2)c1cccc(CN2CC[C@H](O)C2)c1 — lower, -13.79%
- O=C(CS(=O)(=O)c1ncccc1Cl)NC1CCCc2ccccc21 (stereo unspecified) — lower, 0.01745%
- CC1CN(c2ncccc2C(=O)Nc2cccc3c2CCCC3)CCN1 (stereo unspecified) — higher, 121.2%
- Cc1cccc(C(=O)Nc2cccc3c2CCCC3)n1 — lower, -12.03%
- O=C(Nc1cccc2c1CCCC2)c1cccnc1N1CCCNCC1 — higher, 136.8%
- CC1CN(c2ncccc2C(=O)N[C@@H]2CCCc3ccccc32)CCN1 (stereo partly specified) — higher, 127.7%
- NC(=O)c1cccnc1N1CCN(c2ncnc3c2CCNC3)CC1 — lower, -13.85%
- Cc1cc(N2CCN(C(=O)c3cc(Cl)c[nH]3)CC2)nc(N)n1 — higher, 3.543%
- CC(=O)CCCC(=O)N(Cc1ccsc1)CC(C)C — lower, -0.6388%
- CC(NC(=O)Cc1ccon1)c1ccc(OCC2CC2)c(F)c1 (stereo unspecified) — lower, 0.6015%
- CC(NC(=O)Cn1ccnc1)c1ccc(OCC2CC2)c(F)c1 (stereo unspecified) — higher, 47.59%
- Cc1cc(CC(=O)NC(C)c2ccc(OCC3CC3)c(F)c2)n[nH]1 (stereo unspecified) — lower, -4.858%
- CCC(C#N)NC(=O)c1ccc(Oc2cccnc2)cc1 (stereo unspecified) — lower, -3.415%
- CCN(CC)C(=O)NC(C)c1ccc(Oc2cccnc2)c(F)c1 (stereo unspecified) — higher, 111%
- CC(NC(=O)c1ccnn1C)c1ccc(OCC2CC2)c(F)c1 (stereo unspecified) — higher, 28.88%
- CC(CNC(=O)c1ccccc1Oc1cccnc1)N(C)C (stereo unspecified) — higher, 3.869%
- CC(NC(=O)CN(C)C(C)C)c1ccc(Oc2cccnc2)c(F)c1 (stereo unspecified) — higher, 102.4%
- CC(NC(=O)N(C)C1CC1)c1ccc(Oc2cccnc2)c(F)c1 (stereo unspecified) — higher, 100.6%
- CN(C)C1Cc2ccccc2N(S(=O)(=O)c2ccc(C#N)cc2)C1 (stereo unspecified) — lower, -15.49%
- OC[C@@H](O)CN(CCC(F)(F)F)c1ncc(Cl)cn1 — lower, -0.8071%
- OCCNc1cc(N2CCN(Cc3ccccc3)C(CCO)C2)ncn1 (stereo unspecified) — lower, 0.1628%
- OCCNc1cc(-c2ccncc2)ncn1 — higher, 123.3%
- OCCNc1cc(-c2ccccc2)ncn1 — higher, 107.4%
- O=C(NCCNc1cc(N2CCCC2)ncn1)c1cnccn1 — higher, 10.51%
- Cn1ccc2c(-c3ccc(NCCO)nn3)ccnc21 — higher, 2.598%
- CNc1cc(-c2ccncc2)ncn1 — higher, 104.2%
- CN(C)C(=O)c1cc(NC(=O)N2CCCC(C(F)(F)F)C2)ccn1 (stereo unspecified) — lower, -9.482%
- COc1ccc(Cc2ncc3c(n2)CN(C(=O)CCO)C3)cc1 — lower, -39.39%
- Cc1c(CNC(=O)C2CCCCCN2C)oc2ccccc12 (stereo unspecified) — lower, 0.5854%
- N#Cc1ccc(CN(CC(N)=O)C2CCCC2)c(Br)c1 — lower, -1.736%
- CN1CC(Oc2ccc(Cl)cc2)=NC(SCC(=O)Nc2ccccc2)=N1 — higher, 25.95%
- CC(C)(C)c1ncc(C(=O)NCCSc2ccccn2)c(O)n1 — higher, 2.392%
- Cc1nn(C)cc1-c1ccnc(N2CCCN(CC(C)C)CC2)n1 — higher, 87.41%
- Cc1nn(-c2ccccc2)c(C)c1-c1ccnc(N2CCCNCC2)n1 — higher, 14.93%
- CC(=O)N1CCCN(c2nccc(-c3c(C)nn(C)c3C)n2)CC1 — higher, 41.92%
- CC(=O)N1CCCN(c2nccc(-c3cn(C)nc3C)n2)CC1 — lower, -3.527%
- Cc1nn(C)c(C)c1-c1ccnc(N2CCCN(CC(C)C)CC2)n1 — higher, 93.07%
- Cc1nn(C)cc1-c1ccnc(N2CCSCC2)n1 — lower, -11.35%
- O=C(NCc1nc(NC2CCCC2)c2cc(Cl)ccc2n1)c1cscn1 — higher, 4.35%
- Cc1cc(C)c2c(c1)C(CC(=O)O)C(=O)N2 (stereo unspecified) — higher, 1.764%
- O=c1ccc(-c2ccccc2F)nn1CN1CCCCCC1 — higher, 147.7%
- CN1CCN(Cc2noc(-c3cc(-c4ccccc4F)n[nH]3)n2)CC1 — lower, -9.744%
- O=c1ccc(-c2ccccc2F)nn1CCN1CCCS1(=O)=O — lower, -2.823%
- CN1CCCN(Cn2nc(-c3ccccc3F)ccc2=O)CC1 — higher, 154.5%
- CN1CCCN(Cc2nc(Cc3ccccc3)n[nH]2)CC1 — higher, 19.97%
- CCn1nc(-c2ccccc2F)ccc1=O — higher, 11.86%
- CCN1C(=O)[C@]2(CC[C@@H]3CN(S(=O)(=O)CC(C)C)C[C@@H]32)N=C1C — lower, -19.96%
- CCc1c(C)nc(C)nc1N1C[C@@H](CN(C)C)[C@@H](CO)C1 — lower, -2.089%
- CN(C)c1nccc(N(C)C2CCOCC2)n1 — higher, 2.354%
- CN(C)c1nccc(C2CN(c3cnccn3)CCO2)n1 (stereo unspecified) — higher, 85.29%
- Cc1n[nH]c(C2CN(C(=O)c3ccoc3C)CCO2)n1 (stereo unspecified) — lower, -42.67%
- c1ccc(C2CN(c3ncnc4[nH]cnc34)CCO2)cc1 (stereo unspecified) — higher, 11.05%
- CN(C)c1nccc(C2CN(c3ccccc3)CCO2)n1 (stereo unspecified) — higher, 99.49%
- CC(=O)N1CCOC(c2ccnc(N(C)C)n2)C1 (stereo unspecified) — higher, 93.18%
- COCCn1cc(C(=O)N2CCCC2c2ccc(F)cc2)ccc1=O (stereo unspecified) — lower, -7.034%
- COC(=O)NCCC(=O)NC(c1ccc(Cl)cc1)C(F)(F)F (stereo unspecified) — lower, -2.05%
- COc1ccccc1CN1C[C@@H](F)[C@@H](OCc2nc3cnccc3[nH]2)C1 — lower, -3.752%
- Cc1cc(C)n(CCN2CCN(C(=O)c3cc4ccccc4o3)CC2)n1 — higher, 9.033%
- O=C(NC1CCN(c2ccc(-c3ccccc3F)nn2)C1)c1ccc[nH]1 (stereo unspecified) — higher, 5.245%
- COCC(C)NC(=O)N(C)Cc1cc(C)on1 (stereo unspecified) — lower, -2.25%
- COc1cccc(C2CCN2C(=O)c2cc(C(C)C)on2)c1 (stereo unspecified) — higher, 21.92%
- CC(C)c1cc(COCCCC(=O)O)no1 — higher, 94.89%
- CC(C)c1cc(CSCCC(=O)O)no1 — higher, 33.59%
- CC(C)c1cc(COCCC(=O)O)no1 — higher, 121.8%
- COC(=O)C(C)N(Cc1cc(C)on1)C1CC1 (stereo unspecified) — lower, -2.266%
